# Reference: PubChem BioAssay AID463095 (Sanford-Burnham Center for Chemical Genomics, 2010)
# The list shows a part of the results. Calls of active or inactive are those of the source.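 The calls were made as follows: active = proliferation increase above 40% at any of the four tested concentrations; inactive = the rest.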
# Assay: inducers of beta-cell proliferation in MIN6, confirmation, MIN6 cells, mouse (AID 463095)
row,SMILES,outcome
1,COc1ccc(CCn2c(=N)c(C(=O)NCc3ccco3)cc3c(=O)n4cccc(C)c4nc32)cc1,inactive
2,CCOC(=O)Nc1sc(C(=O)N(C)C)c(C)c1C(=O)OCC,inactive
3,CCn1c(=O)n(CC)c2cc(N3CCCC3)c(NC(=O)c3ccccc3Br)cc21,inactive
4,S=C(Nc1cccc(Cl)c1)Nc1ccc2cn[nH]c2c1,inactive
5,O=S(=O)(NCCOc1cccc2cccnc12)c1ccc(F)cc1,inactive
6,O=C1c2ccccc2S(=O)(=O)c2cc(N3CCN(c4ccccn4)CC3)ccc21,inactive
7,Cn1nc(-c2ccccc2)c2cc([N+](=O)[O-])ccc21,inactive
8,N#Cc1cccc(CN2CCC(=O)N([C@H](CO)c3ccccc3)CC2)c1,inactive
9,O=C(CSc1nc2ccccc2[nH]1)N/N=C/C=C\c1ccccc1[N+](=O)[O-],inactive
10,Cc1ccc(C(=O)Nc2ccc(NC(=O)c3cccs3)cc2)c(C)c1,inactive
11,Cc1nn(C(C)C(=O)NCCC2=CCCCC2)c(=O)c2nn(-c3ccccc3)c(C)c12 (stereo unspecified),inactive
12,COc1cccc(CNC(=O)C2CCCN(c3ncnc4c3nc3n4CCCCC3)C2)c1 (stereo unspecified),inactive
13,CC(=O)c1cccc(NC(=O)COc2ccc(S(=O)(=O)N3CCOCC3)cc2)c1,inactive
14,Cn1cc(CN2CCC(C(O)CCc3ccccc3)CC2)c(-c2ccccc2F)n1 (stereo unspecified),inactive
15,CC(=O)OC(C(=O)NC1CCCCC1)c1ccccc1 (stereo unspecified),inactive
16,COc1cccc(CNC(=O)CCC2CCCN(C(=O)c3ccoc3C)C2)c1 (stereo unspecified),inactive
17,O=C(NNC(=S)NCc1ccccc1)c1ccc(OC(F)F)cc1,inactive
18,CCCNC(=O)CCn1nc(-c2ccccc2)c2ccccc2c1=O,inactive
19,COc1ccccc1N=Cc1c(O)c2ccccc2oc1=O,inactive
20,CCOc1ccccc1NC(=O)Nc1cc(OC)ccc1OC,inactive
21,COc1ccc(CCC(=O)c2ccc(OC)cc2)cc1,inactive
